ELG1 repair inh – qHTS screen for small molecules that inhibit ELG1-dependent DNA repair in human embryonic kidney (HEK293T) cells expressing luciferase-tagged ELG1. HEK293T ELG1-luciferase reporter, luminescence, 16 h; DNA damage induced by 5-fluorouridine. Potency, µM (top dose mostly 46.1 µM), hits mostly inhibitors. hit rate 2.3% among 330,000. AID 504467, 2011; also: nearly all actives have a fitted effect of over 55% in size
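Reporter activity after DNA damage by 5-fluorouridine is monitored. Compound-treated cells incubate 16 hr at 37 °C, then ONE-Glo is added for 30 min before luminescence reading.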
RORg inh – qHTS for inhibitors of ROR gamma transcriptional activity; Potency, µM (highest dose often 53.6 µM), usual class: inhibitors; hit rate 5.4% among 310,000; Drosophila S2 Gal4-RORgamma UAS-luciferase reporter, 20 h; also: nearly all actives have a fitted effect of over 60% in size
Target sequence (P51450 whole entry, looked up, the tested form may be a part): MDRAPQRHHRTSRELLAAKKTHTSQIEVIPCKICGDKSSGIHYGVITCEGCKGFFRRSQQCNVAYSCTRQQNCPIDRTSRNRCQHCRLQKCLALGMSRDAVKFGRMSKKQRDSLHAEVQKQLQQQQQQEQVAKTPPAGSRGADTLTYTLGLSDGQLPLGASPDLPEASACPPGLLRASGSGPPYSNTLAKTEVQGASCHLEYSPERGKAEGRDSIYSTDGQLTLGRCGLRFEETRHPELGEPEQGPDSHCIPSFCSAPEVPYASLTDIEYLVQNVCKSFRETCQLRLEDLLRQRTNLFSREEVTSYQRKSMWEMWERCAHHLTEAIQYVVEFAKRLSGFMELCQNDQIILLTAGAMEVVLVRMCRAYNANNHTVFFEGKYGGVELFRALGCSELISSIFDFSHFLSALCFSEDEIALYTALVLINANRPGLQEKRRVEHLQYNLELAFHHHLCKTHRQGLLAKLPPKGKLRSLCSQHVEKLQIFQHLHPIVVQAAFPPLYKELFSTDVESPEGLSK
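Schneider cells (Drosophila), stable Gal4 DBD–ROR gamma + UAS-luc; 1 hr cmpd preincubation; Cu2+ induction 700 uM final; 20 hr ambient; luminescence.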
IL-1B inflam inh – qHTS for Inhibitors of Inflammasome Signaling: IL-1-beta AlphaLISA Primary Screen | THP-1 LPS/ATP IL-1B secretion, AlphaLISA, 16 h; stronger effect = lower value | activity change, % at 57.5 µM | hit rate 4.7% among 360,000 | AID 743279, 2014; in the data active = activity change below about -50%; inconclusive = mostly about -30% to -49%
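Secreted IL-1B measured by AlphaLISA bead assay after 16 h compound exposure of THP-1 cells; compounds (final up to 57.5 uM) added 1 h before LPS (250 ng/mL) and ATP (1.25 mM) stimulation; lower signal means less secretion.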
DT40 TDP1 no CPT – qHTS for Inhibitors of human tyrosyl-DNA phosphodiesterase 1 (TDP1): qHTS in cells in absence of CPT | AID 686978, 2013 | DT40 Tdp1-/- hTDP1 cells, no CPT, ATP luminescence, 48 h | hit rate 15% among 420,000 | Potency, µM (titrated, usually from 46.2 µM), most hits filed as inhibitors; also: nearly all actives have a fitted effect of over 55% in size
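No-CPT arm: Tdp1-/-;hTDP1 DT40 cells (400/well) plus compounds, incubated ≥48 hr at 37 °C. Readout CellTiter-Glo luminescence.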
DT40 TDP1 CPT – qHTS for Inhibitors of human tyrosyl-DNA phosphodiesterase 1 (TDP1): qHTS in cells in presence of CPT | hit rate 12% among 420,000 | Potency, µM (titrated, usually from 46.2 µM), usual class: inhibitors | chicken DT40 Tdp1-/-;hTDP1 cells + 20 nM CPT, ATP luminescence, 48 h | AID 686979, 2013; also: nearly all actives have a fitted effect of over 55% in size
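Chicken DT40 Tdp1-/- cells stably complemented with human TDP1 were seeded at 400 cells/well in medium containing 20 nM camptothecin, exposed to pin-transferred compounds, and grown at 37 °C for at least 48 hr. Viability was read as ATP luminescence.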
Gal4-VP16 FLuc – VP16 counterscreen qHTS for inhibitors of ROR gamma transcriptional activity; Potency, µM (top dose mostly 53.6 µM), usual class: inhibitors; hit rate 3.5% among 310,000; Drosophila S2 Gal4-VP16 UAS-luciferase, luminescence, 20 h;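 also: Gal4-VP16 expression switched on by copper sulfate through the metallothionein promoter; nearly all actives have a fitted effect of over 50% in size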
Numbers stand for hits; 0 = inactive; ? = inconclusive; - = not tested or not shown; [ ] = remark or other dose. Sampled rows, rich in hits. Any-hit rate of the full collection: about 21%. Unless noted, calls follow the shape of the dose curve; as a rule, active = well fitted curve in the direction sought with a large enough effect; inconclusive = small, poorly fitted or top-dose-only effect, or another doubt; inactive = no such curve, though single readings can be large; an effect the other way counts as inactive or inconclusive.

SMILES | ELG1 repair inh | RORg inh | IL-1B inflam inh | DT40 TDP1 no CPT | DT40 TDP1 CPT | Gal4-VP16 FLuc
CCCC(=O)C1=C(c2ccc(C)cc2)N(C(=O)CCC)n2cnnc2S1 | - | - | - | 16µM | ? | -
C[C@@H]1CN([C@H](C)CO)C(=O)CCCn2cc(nn2)CO[C@H]1CN(C)S(=O)(=O)c1cccc(F)c1 | - | - | 0 | 0 | 0 | -
CO[C@@H]1[C@@H](OC2OC(C)C(OC3CC(C)(O)C(OC(=O)CC(C)C)C(C)O3)C(N(C)C)C2O)[C@@H](CC=O)C[C@@H](C)C(=O)/C=C\C2O[C@H]2C[C@@H](C)OC(=O)C[C@H]1OC(C)=O (stereo partly drawn) | - | 0 | - | 3.2µM | 5.6µM | 0
COc1cccc(S(=O)(=O)Nc2ccc3c(c2)OCCO3)c1 | 0 | ? | 0 | ? | ? | 0
COc1ccccc1C(=O)Nc1ccccc1OCc1cc(=O)n2c(C)csc2n1 | - | - | - | 16µM | ? | -
Cc1sc(NC(=O)c2cccc([N+](=O)[O-])c2)c(C(N)=O)c1-c1ccc(C(C)(C)C)cc1 | 0 | 0 | 0 | 21µM | ? | 0
CCOC(=O)c1c(-c2ccc(F)cc2)csc1NC(=O)C1CCCO1 (stereo not drawn) | ? | 0 | 0 | ? | 0 | 0
CC(C)c1nnc(NC(=O)CC(C)c2ccccc2)s1 (stereo not drawn) | 0 | 0 | 0 | 0 | 0 | 0
COc1ccc2c(c1)sc(=NC(=O)CS(=O)(=O)c1ccc(F)cc1)n2C | ? | - | 0 | 21µM | ? | -
Cc1ccccc1-c1cccc([C@@H]2C[C@H]3[C@H](CON3C)CN2C(=O)CCc2ccccc2)c1 | - | - | 0 | 0 | 0 | -
Cc1cc(=O)n(Cc2ccc(F)cc2Cl)c2c1c(C)nn2-c1ccccc1 | - | - | - | 0 | 0 | -
COc1ccc(Br)cc1C1C(C(=O)Nc2ccc(C)cc2C)=C(C)Nc2ncnn21 (stereo not drawn) | - | - | - | 0 | 0 | -
O=C(c1ccc(N2CCN(C(=O)c3ccc(F)cc3F)CC2)cc1)c1cccc(F)c1 | 14.6µM | 0 | 0 | ? | ? | ?
CCOC(=O)N1CCN(C(=O)COC(=O)c2ccc([N+](=O)[O-])cc2Cl)CC1 | 0 | - | 0 | 0 | 0 | -
C/C=C/c1ccc(OCCOc2cc(C=O)ccc2OC)c(OC)c1 | ? | 0 | 0 | 26µM | ? | 0
CCC(C)(C)NC(=O)c1ccc(S(=O)(=O)N(C)c2ccccc2OC)cc1 | - | 0 | 0 | 0 | 0 | 0
COc1ccccc1CNc1ncnc2ccc(-c3ccoc3)cc12 | - | 0 | - | ? | ? | 0
CC1(C(=O)Nc2ccc3c(c2)OCCO3)CCC(=O)N1C1CC1 (stereo not drawn) | - | - | 0 | 0 | 0 | -
CCCCNc1nc(-c2ccccc2)cc(C(F)(F)F)c1C(N)=O | 0 | ? | -70 | ? | ? | ?
Cc1nn(-c2ccccc2)c2sc(C(=O)Nc3cccc(Cl)c3)cc12 | - | - | - | 23.1µM | ? | -
CCS(=O)(=O)N1CCc2cc(C(=O)Nc3ccc(OC)cc3OC)ccc21 | - | - | - | 16µM | ? | -
O=C(CCl)N(Cc1cc(=O)[nH]c2ccccc12)c1ccccc1 | 13µM | ? | -77.6 | 2.31µM | 4.11µM | ?
Cc1cccc(Nc2n[nH]c(C)c2[N+](=O)[O-])c1 | ? | 0 | 0 | 0 | 0 | ?
CC1(C)S[C@@H]2[C@H](NC(=O)[C@H](N)c3ccccc3)C(=O)N2[C@H]1C(=O)OCOC(=O)[C@@H]1N2C(=O)C[C@H]2S(=O)(=O)C1(C)C | - | - | - | 0 | 0 | -
CC1CCN(C(=O)CSc2nc3cccnc3n2C)CC1 | ? | 0 | 0 | 0 | 0 | 0
SMILES | ELG1 repair inh | RORg inh | IL-1B inflam inh | DT40 TDP1 no CPT | DT40 TDP1 CPT | Gal4-VP16 FLuc
CC(C)C[C@H]1CNC(=O)C(=O)N1C[C@H]1CCCN1C[C@H](CC(C)C)N1C[C@H](CC(C)C)N(CCc2ccccc2)C(=O)C1=O | - | - | -75 | ? | ? | -
COC(=O)Nc1ccc(S(=O)(=O)N2CCCc3cccc(O)c32)cc1 | 18µM | 0 | 0 | 10µM | 13µM | 0
CCOC(=O)c1ccccc1NC(=O)c1c(-c2ccccc2)noc1C | - | - | - | 4.6µM | 9.2µM | -
Cc1cccc(C(=O)O/N=C(\N)c2ccc(Br)cc2)c1 | ? | 0 | 0 | 0 | 0 | 0
Cn1c(O)c(N=Nc2ccccc2)c2ccccc21 | 0 | 0 | 0 | 0 | 0 | 0
COc1ccc(-c2cccc(-c3cc(=O)oc4cc(OC)cc(OC)c34)c2)cc1 | ? | - | 0 | 0.65µM | 1.3µM | -
COc1cc(O)c(CCC(=O)c2cc(OC)c(OC)c(OC)c2)c(OC)c1 | ? | 0 | 0 | 15µM | 21µM | 0
